Experimental data published in PubChem BioAssay (Tox21).
Values joined by “and” are separate entries in the source; they are usually repeats but may differ in a detail not shown here. Equal entries are not always repeated. Records with an inconclusive call do not appear. A call without a number means that no potency is given here. Active and inactive are the calls of the source. Calls follow the shape of the dose curve; as a rule, active = well fitted curve in the direction sought with a large enough effect in the repeat runs; inconclusive = weak or mixed curves; inactive = no such curve, though single readings can be large; an effect the other way counts as inactive or inconclusive.

Experiment: qHTS RealTime-Glo MT Cell Viability Assay in HEK293 cells - 32 hour (AID 1224868); also: potency is read from the fitted curve at half-maximal effect
Conditions: RealTime-Glo luminescence; series mostly up to 76.8 µM
Method in brief: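 Luminescence generated by NanoLuc from substrate produced by living HEK293 cells served as the viability signal. Each value reflects the reading at its stated time point during continuous 40 h compound exposure at 37 C.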
Also: nearly all actives have a fitted effect of over 50% in size.

Row | Compound | Potency
1 | Brc1ccc(Oc2ccc(Br)cc2Br)c(Br)c1 | 49 µM (active)
2 | CC[C@H](C)[C@H]1O[C@]2(C=C[C@@H]1C)C[C@@H]1C[C@@H](C/C=C(\C)[C@@H](O[C@H]3C[C@H](OC)[C@@H](O[C@H]4C[C@H](OC)[C@@H](NC)[C@H](C)O4)[C@H](C)O3)[C@@H](C)/C=C/C=C3\CO[C@@H]4[C@H](O)C(C)=C[C@@H](C(=O)O1)[C@]34O)O2 | 4.9 µM (active)
3 | CSC(=O)c1c(C(F)F)nc(C(F)(F)F)c(C(=O)SC)c1CC(C)C | inactive
4 | CNC(C)(C)Cc1ccccc1 | inactive
5 | CC(C)[C@@H](Nc1ccc(C(F)(F)F)cc1Cl)C(=O)OC(C#N)c1cccc(Oc2ccccc2)c1 (some centres undefined) | inactive
6 | C[C@]12CC[C@H]3[C@@H](CCC4=CC(=O)CC[C@@H]43)[C@@H]1CC[C@@H]2OC(=O)CCc1ccco1 | inactive
7 | CNC(=O)O/N=C(\C)C(C)S(C)(=O)=O (centres undefined) | inactive
8 | Fc1ccc(C(OCCN2CCN(CCCc3ccccc3)CC2)c2ccc(F)cc2)cc1 | 9.52 µM (active)
9 | CN(C)c1ccc(N)cc1 | 24 µM (active)
10 | CC(C)C(Nc1ccc(C(F)(F)F)cc1Cl)C(=O)OC(C#N)c1cccc(Oc2ccccc2)c1 (centres undefined) | inactive
11 | N#CSCc1ccccc1 | inactive
12 | CN(C)C(=S)SSC(=S)N(C)C | 242 nM (active) and 245 nM (active)
13 | c1csc(-c2ccc(-c3cccs3)s2)c1 | inactive
14 | COP(=S)(NC(C)C)Oc1ccc(C)cc1[N+](=O)[O-] (centres undefined) | inactive
15 | CC(=O)C(Cl)C(=O)N(C)C (centres undefined) | inactive
16 | CCOC(=O)CCN(SN(C)C(=O)Oc1cccc2c1OC(C)(C)C2)C(C)C | inactive

Row | Compound | Potency
17 | COc1nc(C)nc(NC(=O)NS(=O)(=O)c2ccccc2Cl)n1 | inactive
18 | c1ccc2nc(N3CCNCC3)ccc2c1 | inactive
19 | CCOP(=S)(OCC)Oc1cc(C)nc(N(CC)CC)n1 | inactive
20 | CC1CCCC1 | inactive
21 | CN/C(=N\[N+](=O)[O-])NCc1cnc(Cl)s1 | inactive
22 | CCOP(=O)(Sc1ccccc1)Sc1ccccc1 | inactive
23 | CCOC(=O)Cc1ccccc1 | inactive
24 | CNC(=O)Oc1cc(C)cc(C(C)C)c1 | inactive
25 | O=c1c2ccccc2c(=O)c2c1cc(Cl)c1[nH]c3c([nH]c12)c(Cl)cc1c(=O)c2ccccc2c(=O)c13 | inactive
26 | CCOP(=S)(OCC)SC(CCl)N1C(=O)c2ccccc2C1=O (centres undefined) | inactive
27 | ClC1=C(Cl)[C@]2(Cl)[C@H]3[C@H]([C@@H]4C=C[C@H]3C4)[C@@]1(Cl)C2(Cl)Cl | 48.9 µM (active) and 49 µM (active)
28 | [O]=[Cr][O][Cr]=[O] | inactive
29 | O=Cc1ccccc1 | inactive
30 | Cc1ccc(C)c2ccccc12 | inactive
31 | CCNc1nc(NC(C)C(C)C)nc(SC)n1 (centres undefined) | inactive

Experiment: A CellTox Green Cytotoxicity Assay to monitor cytotoxicity in HEK293 cells - 0 hour (AID 1224869)
Conditions: CellTox Green fluorescence; series mostly up to 76.8 µM
Method in brief: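 HEK293 cells, 600/well, were preincubated 5 hours and then exposed to compounds at 37 C for up to 40 hours. A cell-impermeant cyanine dye staining dead-cell DNA was read by fluorescence at 0, 8, 16, 24, 32 and 40 h time points.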

Row | Compound | Potency
32 | Brc1ccc(Oc2ccc(Br)cc2Br)c(Br)c1 | inactive
33 | CC[C@H](C)[C@H]1O[C@]2(C=C[C@@H]1C)C[C@@H]1C[C@@H](C/C=C(\C)[C@@H](O[C@H]3C[C@H](OC)[C@@H](O[C@H]4C[C@H](OC)[C@@H](NC)[C@H](C)O4)[C@H](C)O3)[C@@H](C)/C=C/C=C3\CO[C@@H]4[C@H](O)C(C)=C[C@@H](C(=O)O1)[C@]34O)O2 | inactive
34 | CSC(=O)c1c(C(F)F)nc(C(F)(F)F)c(C(=O)SC)c1CC(C)C | inactive
35 | Oc1cc(Cl)cc(Cl)c1 | inactive
36 | CNC(C)(C)Cc1ccccc1 | inactive
37 | CC(C)[C@@H](Nc1ccc(C(F)(F)F)cc1Cl)C(=O)OC(C#N)c1cccc(Oc2ccccc2)c1 (some centres undefined) | inactive
38 | Cc1ccc([N+](=O)[O-])[c]2c1[O][Hg]2 | inactive
39 | CC(C)N(C(=O)SC/C(Cl)=C/Cl)C(C)C | inactive
40 | C[C@]12CC[C@H]3[C@@H](CCC4=CC(=O)CC[C@@H]43)[C@@H]1CC[C@@H]2OC(=O)CCc1ccco1 | inactive
41 | CNC(=O)O/N=C(\C)C(C)S(C)(=O)=O (centres undefined) | inactive
42 | CC1(C)[C@H](/C=C2\CCSC2=O)[C@@H]1C(=O)OCc1coc(Cc2ccccc2)c1 | inactive
43 | Fc1ccc(C(OCCN2CCN(CCCc3ccccc3)CC2)c2ccc(F)cc2)cc1 | inactive
44 | CN(C)c1ccc(N)cc1 | inactive
45 | CC(C)C(Nc1ccc(C(F)(F)F)cc1Cl)C(=O)OC(C#N)c1cccc(Oc2ccccc2)c1 (centres undefined) | inactive
46 | N#CSCc1ccccc1 | inactive
47 | Cc1cccc(Cc2cnc[nH]2)c1C | inactive
48 | CN(C)C(=S)SSC(=S)N(C)C | inactive
49 | c1csc(-c2ccc(-c3cccs3)s2)c1 | inactive
50 | COP(=S)(NC(C)C)Oc1ccc(C)cc1[N+](=O)[O-] (centres undefined) | inactive

Row | Compound | Potency
51 | CCC1(CC)C(=O)N=C(O)NC1=O | inactive
52 | CC(=O)C(Cl)C(=O)N(C)C (centres undefined) | inactive
53 | CCOC(=O)CCN(SN(C)C(=O)Oc1cccc2c1OC(C)(C)C2)C(C)C | inactive
54 | COc1nc(C)nc(NC(=O)NS(=O)(=O)c2ccccc2Cl)n1 | inactive
55 | c1ccc2nc(N3CCNCC3)ccc2c1 | inactive
56 | CCCCC(CC)COC(=O)OOC(C)(C)C (centres undefined) | inactive
57 | CCOP(=S)(OCC)Oc1cc(C)nc(N(CC)CC)n1 | inactive
58 | CC1CCCC1 | inactive
59 | COc1ccc2c(c1OC)C(=O)O[C@@H]2[C@H]1c2cc3c(cc2CCN1C)OCO3 | inactive
60 | CN/C(=N\[N+](=O)[O-])NCc1cnc(Cl)s1 | inactive
61 | CCOP(=O)(Sc1ccccc1)Sc1ccccc1 | inactive
62 | CNC(=O)Oc1cc(C)cc(C(C)C)c1 | inactive
63 | O=c1c2ccccc2c(=O)c2c1cc(Cl)c1[nH]c3c([nH]c12)c(Cl)cc1c(=O)c2ccccc2c(=O)c13 | inactive
64 | CCOP(=S)(OCC)SC(CCl)N1C(=O)c2ccccc2C1=O (centres undefined) | inactive
65 | ClC1=C(Cl)[C@]2(Cl)[C@H]3[C@H]([C@@H]4C=C[C@H]3C4)[C@@]1(Cl)C2(Cl)Cl | inactive
66 | [O]=[Cr][O][Cr]=[O] | inactive
67 | O=Cc1ccccc1 | inactive
68 | Cc1ccc(C)c2ccccc12 | inactive
69 | CCNc1nc(NC(C)C(C)C)nc(SC)n1 (centres undefined) | inactive
